High-throughput results: PubChem BioAssay, National Center for Advancing Translational Sciences (NCATS)
Most compounds without a hit are left out; they make up all but 7% or so of the library.
GCN5L2 inh – qHTS Assay for Inhibitors of GCN5L2. AID 504327, 2011. GCN5L2 HAT assay, ThioGlo1 CoA-SH fluorescence. hit rate 0.21% among 390,000. Histone acetyltransferase KAT2A (Homo sapiens), Q92830. Potency, µM (titrated, usually from 58.9 µM), without a hit: at the highest dose activity change, negative = inhibition, usual class: inhibitors; further: potency means the concentration at half of the fitted maximal effect; on the % scale 0 is the no-effect control and ±100 the full control effect
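GCN5L2 (20nM final) in 50mM HEPES, 0.1mM EDTA pH 7.5, 0.01% Tween-20 was preincubated 15 min at room temperature with compound, then given ThioGlo1 (50uM), H3(1-25) peptide (75uM) and acetyl-CoA (70uM); CoA-thiol fluorescence (Ex340/Em540) was read at 0 and 20 min.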
JMJD2A Tudor – qHTS Assay for Inhibitors of JMJD2A-Tudor Domain; Lysine-specific demethylase 4A (Homo sapiens), O75164; AlphaScreen JMJD2A-Tudor / H3K4me3 peptide binding; Potency, µM (doses to about 114 µM), for inactives: at the top dose activity change, negative = inhibition, actives largely listed as inhibitors; hit rate 4.4% among 390,000; AID 504339, 2011; further: potency means the concentration at half of the fitted maximal effect; on the % scale 0 is the no-effect control and ±100 the full control effect; nearly all actives have a fitted effect of over 50% in size
PI5P4K alpha inh – qHTS for Inhibitors of phosphatidylinositol 5-phosphate 4-kinase (PI5P4K); hit rate 1.2% among 330,000; max response, %; PI5P4Kalpha enzyme, ADP-Glo luminescence, 60 min; hits give low values; active means max response of -50% or lower; inconclusive means between -30% and -50%; inactive means -30% or higher; further: value at the top dose of about 77 µM; on the % scale 0 is the no-effect control and ±100 the full control effect
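ADP-Glo luminescence end-point read after a 60 min room-temperature kinase reaction of PI5P4Kalpha plus substrate, initiated with ATP at 5 microM final. Buffer: 0.038 M HEPES pH 7.4, EGTA, 0.1% CHAPS, 5% DMSO.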
PLK1 PBD inh – qHTS for Inhibitors of PLK1-PDB (polo-like kinase 1 - polo-box domain): Primary Screen; Potency, µM, for the others: max response, negative = inhibition, actives largely listed as inhibitors; hit rate 2.8% among 360,000; Plk1 PBD binding of FITC phosphopeptide, fluorescence polarization; AID 720504, 2013; Serine/threonine-protein kinase PLK1 (Homo sapiens), P53350; further: potency means the concentration at half of the fitted maximal effect; series mostly up to about 57 µM; on the % scale 0 is the no-effect control and ±100 the full control effect; nearly all actives have a fitted effect of over 65% in size
HP1b binding inh – HTS for Inhibitors of HP1-beta Chromodomain Interactions with Methylated Histone Tails | AlphaScreen HP1-beta / biotin-H3K9me3 peptide binding | hit rate 0.56% among 390,000 | Potency, µM (titrated, usually from 114 µM), for inactives: at the highest dose activity change, negative = inhibition, most hits filed as inhibitors | Chromobox protein homolog 1 (Homo sapiens), P83916 | AID 540317, 2011; further: potency means the concentration at half of the fitted maximal effect; nearly all actives have a fitted effect of over 70% in size
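AlphaScreen: HP1-beta (50 nM) preformed 30 min with biotin-H3(1-18)K9me3 peptide (50 nM) in PBS pH 7.4, 0.01% Tween-20. Compound added for 30 min at RT, then streptavidin donor/nickel chelate acceptor beads (10 ug/mL) for 30 min.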
BAZ2B inh – qHTS Assay for Inhibitors of BAZ2B. Bromodomain adjacent to zinc finger domain protein 2B (Homo sapiens), Q9UIF8. AlphaScreen BAZ2B-H3K14Ac peptide displacement. Potency, µM (titrated, usually from 114 µM), for the others: top-dose activity change, negative = inhibition, hits mostly inhibitors. hit rate 4.4% among 360,000. AID 504333, 2011; further: potency means the concentration at half of the fitted maximal effect; on the % scale 0 is the no-effect control and ±100 the full control effect; nearly all actives have a fitted effect of over 60% in size
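BAZ2B (50 nM) with biotin-H3(5-23)K14Ac peptide (50 nM) in PBS pH 7.4, 0.01% Tween-20, preformed 30 min, then compound 30 min at room temperature; top concentration 110uM. AlphaScreen streptavidin donor/nickel chelate acceptor beads (10 ug/mL final), 20 min dark, signal read.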
Active calls of the source: *; ? = inconclusive; . = no result shown; [ ] = another dose, or the depositor's remark. Unless noted, the call rests on the fitted dose curve; in most records, active means well fitted curve in the direction sought with a large enough effect; inconclusive means small, poorly fitted or top-dose-only effect, or another doubt; inactive means no such curve, though single readings can be large; an effect the other way counts as inactive or inconclusive.

SMILES	GCN5L2 inh	JMJD2A Tudor	PI5P4K alpha inh	PLK1 PBD inh	HP1b binding inh	BAZ2B inh
Cn1cccc1/C=C1\C(=O)NC(=O)N(Cc2ccccc2Cl)C1=O	-19%	?	-69*	?	3%	.
COc1ccc(CN2C(=O)NC(=O)/C(=C\c3cc(OC)c(OC)c(OC)c3)C2=O)cc1	-2%	50µM*	?	8.4µM*	-24%	?
c1cnc(N2CCC3(CCNCC3)CC2)nc1	-4%	.	.	.	.	.
O=c1oc2ccccc2c(O)c1Cc1c(O)c2ccccc2oc1=O	-19%[21.4 µM]	.	.	.	.	.
CCOC(=O)CCCCCNC(=O)c1c(O)[nH]c(=O)[nH]c1=O	.	79µM*	5	-13%	4%	.
COc1ccc(N2C(=O)NC(=O)/C(=C\c3cn(C)c4ccccc34)C2=O)cc1	-27%	-14%	-5	-1%	30%	-9%
CC(C)N(Cc1ccccc1)C(=O)CCS(=O)(=O)c1ccc2c(c1)oc(=O)n2C	-1%	-4%	3	17µM*	51%	-19%
COc1cccc(CN2CCN(Cc3cccc(F)c3)CC2)c1	-5%	7.9µM*	-4	-8%	?	35µM*
Clc1ccc(OCCCN2CCCC2)cc1Cl	-1%	4µM*	0	0%	?	?
O=C1CC(=O)N(c2ccccc2F)C(=O)N1	-2%	-8%	-1	?	26%	-3%
CCOc1cccc(OCC)c2c(C)[n+](CC3CCCO3)c(C)c1-2 (stereo unspecified)	-15%	35µM*	-15	-16%	-1%	25µM*
O=C(CSc1nc2c([nH]c3ccccc32)c(=O)n1-c1ccccc1)c1ccccc1	-6%	?	.	.	11%[57 µM]	1%
Cc1cc(N=Nc2ccccc2C)ccc1N	.	40µM*	56	2%	35µM*	.
O=C1C=Cc2ccccc2C1=O	28µM*	.	.	.	.	40µM*
COc1ccccc1/C=C1\C(=O)NC(=S)N(c2ccccc2)C1=O	-8%	28µM*	-55*	15µM*	26%	-24%
NC1C=CC=C(C(=O)O)C1 (stereo unspecified)	?	-21%	-7	-6%	31%	.
CC(=O)c1c(O)n(-c2cccc(Cl)c2)c(=O)[nH]c1=O (tested in a mixture with another compound)	-3%	-18%	10	-2%	16%	-29%
Cc1ccc(N)c(C(=O)c2ccccc2)c1	?	?	.	-2%	-13%	?
CC(C)=CCCC1(C)C=Cc2c(O)c3c(c(CC=C(C)C)c2O1)OC12C(=CC4CC1C(C)(C)OC2(C/C=C(/C)C(=O)O)C4O)C3=O (stereo unspecified)	13µM*	.	.	.	.	.
CCN1C(=O)/C(=C/c2ccc(N(CC)CC)cc2OC)C(=O)NC1=S	-3%	-24%	?	1.1µM*	7%	?
COc1ccc(NC(=O)CSc2oc(-c3cccs3)nc2S(=O)(=O)c2ccccc2)c(OC)c1	-7%	?	.	.	?	-19%
COc1ccccc1CNCC(=O)Nc1cc(S(=O)(=O)N2CCCCC2)ccc1C	-4%	1.8µM*	0	1%	?	.
CCOc1cc(/C=C2\C(=O)NC(=O)N(C)C2=O)cc([N+](=O)[O-])c1O	-26%	-2%	?	7.5µM*	31%	-11%
CCN1C[C@@]2(COC)[C@H]3[C@@H](OC)[C@H]4C1[C@@]3([C@H](OC)C[C@@H]2O)[C@H]1C[C@@]2(O)[C@@H](OC(=O)c3ccccc3)[C@@H]1[C@@]4(OC(C)=O)[C@H](O)[C@@H]2OC	-3%[21.4 µM]	.	.	.	.	.
O=C1NC(=O)N(c2ccc3c(c2)OCO3)C(=O)/C1=C\c1ccsc1	-26%	6%	-24	4.7µM*	49%	-10%
SMILES	GCN5L2 inh	JMJD2A Tudor	PI5P4K alpha inh	PLK1 PBD inh	HP1b binding inh	BAZ2B inh
Cc1cc(OCC(=O)N2CCCN(C)CC2)ccc1Cl	-23%	-10%	3	5%	25%	2%
C[C@H]1O[C@H](O[C@H]2[C@H](O)[C@@H](O)[C@@H](O)[C@H](O)[C@@H]2O)[C@@H](N)C[C@@H]1NC(=N)C(=O)O	1%	.	.	.	.	.
COC(=O)Cn1cc(C=C2C(=O)NC(=O)NC2=O)c2ccccc21	-7%	-13%	-22	?	23%	-9%
Cc1occc1C(=O)Nc1ccccc1	10%	.	.	.	.	.
COc1cc(/C=C2/SC(=S)N(Cc3ccccc3)C2=O)ccc1OCC(=O)O	?	?	-17	?	-12%	56µM*
O=C/C=C/c1ccccc1	-1%	-17%	7	-5%	28%	.
Nc1cc2nc3ccccc3nc2cc1N	-25%	-8%	-28	6.7µM*	2%	?
C=Cn1ccnc1P(=S)(c1ccc(N(C)C)cc1)c1nccn1C=C	-1%	?	.	-6%	11%	?
S=c1[nH]nc(-c2ccco2)n1-c1cccc2ccccc12	-8%	40µM*	-4	-25%	13%	-6%
O=C1NC(=O)N(c2ccccc2)C(=O)/C1=C\c1ccc2c3c(cccc13)CC2	-2%	.	.	.	.	?
Cc1cc(N(C)C)ccc1N=Nc1ccc(N)cc1	.	20µM*	13	8%	45µM*	.
CCOC(=O)[C@]12Cc3cc(C)ccc3[C@H]1N(C(C)C)C(=O)c1ccccc12	.	.	-8	11µM*	.	.
CN1C(CC(=O)c2ccccc2)CCCC1CC(O)c1ccccc1 (stereo unspecified)	10%	-14%	4	-12%	81%	0%
COc1ccc([N+](=O)[O-])cc1N=Cc1c(O)n(CCc2ccccc2)c(=O)n(C(C)C)c1=O	-9%	?	-6	-3%	-7%	?
CCc1ccc(N2C(=O)NC(=O)/C(=C/c3cccn3CCOc3ccc(C(C)CC)cc3)C2=O)cc1 (stereo unspecified)	0%	-17%	-53*	-11%	13%	-36%
CCCCCCC(C)(C)c1ccc([C@@H]2C[C@H](O)CC[C@@H]2CCCO)c(O)c1	-22%	.	.	.	.	.
CCOC(=O)c1c(NC(NC(=O)CF)C(Cl)(Cl)Cl)sc2c1CCCC2 (stereo unspecified)	-7%	40µM*	-18	12µM*	-6%	-36%
CN(C)[C@@H]1C(=O)C(C(N)=O)=C(O)[C@@]2(O)C(=O)C3=C(O)c4c(O)cccc4[C@@](C)(O)C3C[C@@H]12 (stereo partly specified)	-9%	10µM*	-11	-15%	5%	25µM*
O=C1NC(=S)N(c2ccc(Br)cc2)C(=O)/C1=C/N1CCN(C(=O)c2ccco2)CC1	-3%	-29%	?	?	4%	-33%
CCOc1cc2[nH]c(=O)n(CCCC(=O)N3CCN(c4cccc(Cl)c4)CC3)c(=O)c2cc1OCC	-3%	?	.	.	-8%	-22%
C[C@]12CCC3C(CC[C@]4(O)C[C@@H](O)CC[C@]34C=O)[C@@]1(O)CC[C@@H]2C1=CC(=O)OC1 (stereo partly specified)	-10%	.	.	.	.	.
